PubChem BioAssay

Experiment: inhibitors of poly I:C-induced TLR3 signaling, primary screen, cell-based, poly I:C stimulus, luciferase, 10K MLSCN set (AID 602277)
Conditions: HEK293-TLR3 RL24 IRF3 luciferase reporter, at 10 µM, hits give high values;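 active = inhibition of the reporter signal at or above 50%; inactive = inhibition below 50%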

inhibition, inactive:
Cc1ccc2c(CC(=O)OCc3csc(C)n3)coc2c1 30%
O=C(Nc1ccccc1)c1cnc2n(c1=O)CCS2 -44.7%
Cc1cccc(C2c3c(n(C)c(=O)n(C)c3=O)N=C3c4ccccc4C(=O)C32)c1 (stereo not given) 3.75%
CC1CC(C)CN(CCCNC(=O)c2ccc3c(c2)NC(=O)C(N2CCCCC2)S3)C1 (stereo not given) -14.5%
O=C(Nc1cccnc1)c1noc2c1CCCCC2 -4.09%
O=C(OCc1nnc(-c2ccc(Cl)cc2)o1)c1ccc(=O)n(Cc2ccccc2)n1 -8.16%
CC1CCN(C(=O)CSc2nc3ccccc3[nH]2)CC1 -116%
O=C(Nc1ccc2snnc2c1)N1CCSCC1 3.28%
Cc1cccc(NS(=O)(=O)c2cc(C(=O)OCC(=O)Nc3cc(C)on3)ccc2C)c1 2.98%
COc1ccc(-c2nc3c(c(SCC(=O)N4CCOCC4)n2)COC(C)(C)C3)cc1 19.9%
CNS(=O)(=O)c1cccc(C(=O)OCC(=O)c2cc(C)n(-c3ccc4c(c3)OCO4)c2C)c1 10.6%
Cc1nc(CCNS(=O)(=O)c2cccs2)cs1 -22.4%
O=C(O)CCc1ccc(-c2ccc(F)cc2)n1CC(=O)O 19.7%
CCOc1ccccc1N(CC(=O)N1CCOCC1)S(=O)(=O)c1ccccc1 -26.2%
Cc1onc(-c2ccccc2)c1C(=O)Nc1sc2c(c1C(N)=O)CCC2 -31.8%
Cn1cc(CN2CCc3ccccc3C2)c2ccccc21 37.6%
Cc1cc(C)n(-c2ccc(C(=O)Oc3ccc4c(c3)OCO4)cc2)n1 1.41%
O=C(O)c1cccc(NS(=O)(=O)c2ccc3nnn(O)c3c2)c1 18.7%
CN(Cc1ccccc1)C(=O)c1ccc2c(c1)OCO2 -20.3%
COc1cccc(C(=O)Nc2ccc(C)cc2)c1 -91.5%
Cc1cc(NC(=O)CCOc2ccccc2)no1 23.9%
CCCCOc1ccc(CSc2n[nH]c(C)n2)cc1 -90.2%
COc1ccc(C)cc1NCc1cccc(OC)c1OC 24.1%
O=C(CSc1nc(-c2ccccc2)cs1)NC(=O)NCc1ccco1 3.13%
COC(=O)C1=C(C)C(c2cccs2)NC(=O)N1C (stereo not given) 17.5%
CCCn1c(N)c(C(=O)CSc2nnc(Cc3ccccc3)o2)c(=O)n(C)c1=O -3.84%
CC(C)NC(=O)CSc1nc2ccccc2n1-c1ccccc1 -5.89%
CCCCNC(=O)Cn1c(=O)n(C)c2ccccc21 30%
Cc1csc(NC(=O)C2CCCO2)n1 (stereo not given) 17.7%
COc1ccccc1OCCCCNCCO 25.1%
C/C(=C\c1ccco1)C1C(C#N)=C(N)OC2=C1C(=O)CC(C)(C)C2 (stereo not given) 18.7%
O=C(c1ccc(Cl)c(F)c1F)N1CCCC1 11.3%
CCC(C)(C)n1nnnc1C(c1cc2cc(C)ccc2[nH]c1=O)N1CCCC1 (stereo not given) 28.7%
NC(=O)CCS(=O)(=O)CCN1CCCCC1 23.8%
Cc1ccc(Cn2nnc(C(=O)Nc3cccc(C)c3C)c2N)cc1 9.57%
CSc1oc(-c2ccccc2)nc1S(=O)(=O)c1ccc(F)cc1 22.3%
c1ccc(CN2CCN(CCCNc3ccc4nnc(-c5ccccc5)n4n3)CC2)cc1 -17.8%
Cc1cc(NC(=O)c2ccccc2)ncc1NC(=O)c1ccco1 -25.3%
COc1ccc(Br)cc1C1N2CC3(C)CN1CC(C)(C2)C3=O (stereo not given) 10.3%
Clc1cccc(Nc2c3c(nc4ncnn24)CCC3)c1 30.2%
